High-throughput results: PubChem BioAssay, National Center for Advancing Translational Sciences (NCATS)
BLM helicase inh = inhibitors of human Bloom syndrome helicase BLM; 350,000 tested, 0.2% active; P54132; Potency, µM (highest dose often 56.1 µM), for inactives: at the top dose activity change, negative = inhibition, actives largely listed as inhibitors; recombinant BLM DNA unwinding, fluorescence dequenching;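 further: plate controls were vehicle for no effect and no enzyme for full effect; nearly all actives have a fitted effect of over 35% in size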
APEX1 inh = inhibitors of human APE1 endonuclease. P27695. recombinant APE1, TAMRA/BHQ-2 abasic DNA cleavage fluorescence. Potency, µM (highest dose often 65.8 µM), for the others: at the top dose activity change, negative = inhibition, most hits filed as inhibitors. 350,000 tested, 0.35% active. AID 2517;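 further: plate controls were vehicle for no effect and reference inhibitor for full effect; nearly all actives have a fitted effect of over 55% in size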
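Endonuclease cleavage of a quenched abasic-site DNA duplex (50 nM) by APE1 (0.75 nM) was tracked by TAMRA dequenching. Compounds were preincubated with enzyme 15 min at room temperature; data normalized to buffer-only and DMSO wells plus NSC13755 control.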
TDP1 inh = inhibitors of human tyrosyl-DNA phosphodiesterase TDP1 | recombinant TDP1, AlphaScreen DNA substrate cleavage | Potency, µM (highest dose often 130 µM), inactives show top-dose activity change, negative = inhibition, hits mostly inhibitors | 350,000 tested, 0.28% active; further: nearly all actives have a fitted effect of over 40% in size
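Enzyme-compound mixtures sat 15 min at room temperature, followed by a 5 min reaction with 15 nM final substrate and 10 min with AlphaScreen beads. Recombinant human Tdp1 was used at 1 nM final.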
RECQ1 inh = RECQ1 (human) helicase inhibition | Potency, µM (top dose mostly 57.3 µM), without a hit: at the highest dose activity, negative = inhibition, actives largely listed as inhibitors | 240,000 tested, 0.54% active | RECQ1 DNA unwinding, red fluorescence kinetic read | P46063;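 further: plate controls were vehicle for no effect and no enzyme for full effect; nearly all actives have a fitted effect of over 30% in size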
Target sequence (P46063 whole entry, looked up): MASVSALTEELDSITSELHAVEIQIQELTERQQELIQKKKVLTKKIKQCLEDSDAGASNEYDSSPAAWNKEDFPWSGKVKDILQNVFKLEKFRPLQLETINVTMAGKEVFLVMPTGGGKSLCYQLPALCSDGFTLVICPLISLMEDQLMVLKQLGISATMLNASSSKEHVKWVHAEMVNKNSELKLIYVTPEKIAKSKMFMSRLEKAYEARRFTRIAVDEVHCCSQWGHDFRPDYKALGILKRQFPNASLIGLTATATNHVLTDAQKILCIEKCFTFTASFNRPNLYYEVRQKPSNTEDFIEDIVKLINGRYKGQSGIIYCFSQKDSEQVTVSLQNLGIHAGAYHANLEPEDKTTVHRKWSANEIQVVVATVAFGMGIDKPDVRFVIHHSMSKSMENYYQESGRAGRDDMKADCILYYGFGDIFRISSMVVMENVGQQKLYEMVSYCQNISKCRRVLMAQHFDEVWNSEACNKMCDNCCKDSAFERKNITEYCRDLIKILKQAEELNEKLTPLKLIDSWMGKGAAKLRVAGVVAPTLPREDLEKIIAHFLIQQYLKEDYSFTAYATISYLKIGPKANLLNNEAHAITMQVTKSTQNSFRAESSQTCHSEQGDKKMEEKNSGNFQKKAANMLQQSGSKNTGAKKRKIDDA
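50 nM RECQ1T1 preincubated 15 min with compound in Tris pH 8.0 buffer with MgCl2, DTT, Tween-20 and 2.5 ug/ml poly(dI-dC); started with 200 nM TAMRA/BHQ-2 forked duplex and 2 mM ATP. Unwinding read as fluorescence (525/598 nm), two reads 2 h apart.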
GCN5L2 inh = blocks human GCN5L2 histone acetyltransferase; Q92830; 390,000 tested, 0.21% active; GCN5L2 HAT assay, ThioGlo1 CoA-SH fluorescence; Potency, µM (doses to about 58.9 µM), without a hit: top-dose activity change, negative = inhibition, hits mostly inhibitors
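Fluorescence readout, Ex340nm/Em540nm: ThioGlo1 (50uM final) reacts with free CoA thiol released as 20nM GCN5L2 acetylates H3(1-25) peptide (75uM) using acetyl-CoA (70uM). Compound and enzyme sat 15 min beforehand; 20 min room-temperature reaction.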
Numbers without * were called inactive; i = inactive; ? = inconclusive; · = not tested or not shown; ! = not active in a repeat; [ ] = dose if it differs, or a comment. Most compounds without a hit are left out; they make up all but 0.87% or so of the library. The call rests on the fitted dose curve; in most records, active means well fitted curve in the direction sought with a large enough effect; inconclusive means small, poorly fitted or top-dose-only effect, or another doubt; inactive means no such curve, though single readings can be large; an effect the other way counts as inactive or inconclusive. Unless noted, on the % scale 0 is the no-effect control and ±100 the full control effect; potency means the concentration at half of the fitted maximal effect.

SMILES | BLM helicase inh | APEX1 inh | TDP1 inh | RECQ1 inh | GCN5L2 inh
O=C(Cc1ccc(Cl)cc1)Nc1ccccc1Sc1ccccc1 | -7% | -9% | -10% | -8% | -2%
COc1cc(/C=N/NC(=O)COc2c(C)cc([N+](=O)[O-])cc2C)ccc1OC(=O)c1ccccc1 | -5% | 8% | 3% | 28µM* | -6%
COc1ccc(CNc2nc(-c3ccc(C(=O)N(C)C)cc3)nc3ccccc23)c(OC)c1 | 6% | 1% | -13% | -5% | -25%
COc1ccccc1CNC(=O)Cn1c(=O)oc2ccccc21 | 3% | · | 3% | · | 3%
S=C([S-])NCCNC(=S)[S-].[Zn+2] | · | 16µM* | 14µM* | 32µM* | ·
C=CCNC(=O)c1cc(-c2cccs2)on1 | · | 9% | · | · | ·
COc1cc2c(-c3ccc(O)cc3)nc3c(c(C)nn3-c3ccccc3)c2cc1OC | 14µM* | 4% | ? | -1% | -6%
CCCCCCCCc1ccc(-c2ccc(C(=O)O)cc2)cc1 | -4% | -2% | 15% | 2% | 20µM*
Cc1ccc2c(c1)C1CC(C)(O2)N(c2cccc(C(=O)NCc3ccccn3)c2)C(=O)N1 (configuration not stated) | 3% | 0% | 4% | · | 0%
CC(NC1CCCCC1)C(=O)NN=C(c1ccccc1)c1ccccc1 (configuration not stated) | -3% | -4% | · | 28µM* | -3%
CC(C)C(C)NC(=O)CSc1nc2scc(-c3ccco3)c2c(=O)n1-c1ccccc1 (configuration not stated) | -14% | -1% | -2% | i | -11%
CC(C)[C@@H](CC(=O)N[C@@H]1CCNC[C@H]1C(=O)N[C@H](CC(=O)N[C@@H](CCC(=O)O)CC(=O)O)Cc1c[nH]c2ccccc12)NC(=O)C[C@H](CO)NC(=O)[C@@H]1CCCC[C@H]1N | -2% | 2% | 1% | -7% | ·
O=C(CNC(=O)c1ccc2cc[nH]c2c1)OC(C(=O)Nc1cc(C(F)(F)F)ccc1Cl)c1ccccc1 (configuration not stated) | · | · | 1% | · | ·
COc1ccc(-n2c(Cc3cccn3C)nnc2SCC(=O)N2CCCc3ccccc32)cc1 | -6% | 10% | 10% | 16µM* | 19%
COC(=O)C/C=C\[C@@H](C)[C@@H](/C=N\O[C@@H](C)c1cn([C@H](CO)Cc2ccccc2)nn1)NS(=O)(=O)c1ccc(C)cc1 | 0%[12.4 µM] | 40%[12.4 µM] | 5%[21 µM] | 11%[11.5 µM] | ·
Cn1cncc1C#Cc1c(C=O)[nH]c2ccccc12 | · | -9% | -3% | · | -8%
CC1(C)CC2CC(C)(CN2C(=O)COC(=O)c2ccc(O)cc2O)C1 (configuration not stated) | · | 11µM* | 7.9µM* | · | 1%
COc1ccc(OC)c(NC(=O)c2ccc(-c3csc(C)n3)cc2)c1 | -21% | -22% | · | · | -3%
CCc1ccc(S(=O)(=O)/N=C2\C=C(Nc3cccc(C(=O)O)c3)C(=O)c3ccccc32)cc1 | 25µM* | 37% | · | · | -8%
COc1ccc(C(CC(=O)N2CCCC2)c2c(OC)cc(OC)c3ccc(=O)oc23)cc1 (configuration not stated) | 1% | -8% | -4% | 5% | 4%
COc1ccc(Cl)cc1NC(=O)c1cc2c(=O)n3ccccc3nc2s1 | ? | · | -12% | · | 35µM*
Oc1ccc(-c2csc(-c3cccnc3)n2)cc1O | -14% | 16µM* | · | -28% | -15%
O=C1CCc2cc(S(=O)(=O)NCc3ccccc3)ccc2N1 | · | · | 1% | · | ·
COc1ccc(CC(=O)Nc2nc(-c3ccc(OC)c(OC)c3)cs2)cc1OC | -11% | ? | 11% | · | -3%
O=C(Nc1ccccc1F)c1coc(=O)c(Br)c1 | 68% | ? | 20µM* | ? | -23%
SMILES | BLM helicase inh | APEX1 inh | TDP1 inh | RECQ1 inh | GCN5L2 inh
CC(C)(C)N[S+](=O)([O-])c1cccc(-c2nnc(SCC(=O)Nc3ccc(C(=O)O)cc3)n2-c2ccccc2)c1 | · | 8% | · | · | ·
Cc1ccc2onc(CC(=O)N3CCN(c4cccc(C)c4C)CC3)c2c1 | 0% | · | 3% | · | -6%
CC12CCC(C[N+](C)(CCC[N+](C)(C)C)C1)C2(C)C (configuration not stated) | -13% | · | · | · | 22µM*
COc1ccc(O)c(C(=O)c2cc(SCC(=O)O)c3nc4sc5c(c4c(=O)n3c2)CCCC5)c1 | 22µM* | ? | · | i | ?
CCNc1nc(NCC)n2c(SCC(=O)Nc3ccc(OC(F)F)cc3)nnc2n1 | · | 11µM* | · | · | -1%
COc1cc(C)c2c(c1C=O)Oc1c(c(C)c(O)c3c1C(O)OC3=O)OC2=O (configuration not stated) | -2% | 13µM* | · | 14µM* | -24%
CSc1ccc(/C=C(\C(=O)O)c2ccc(S(=O)(=O)N3CCCC3)s2)cc1 | · | -44% | 28µM* | · | -25%
CCCCC/C=C\C/C=C\C/C=C\C/C=C\CCCCCC(=O)O | -1% | -8% | 7% | 11% | -7%
O=S(=O)(c1cc(O)ccc1O)c1cccc2c(S(=O)(=O)c3cc(O)ccc3O)cccc12 | · | 2.1µM* | · | · | ?
O=C(Nc1cccnc1Cl)c1cc(-c2ccc(O)cc2)on1 | -10% | 10% | 50µM* | · | 0%
CC(C)=NOCc1ccc(-c2cn([C@@H]3COC[C@@H]3O)nn2)cc1 | -10%[12.4 µM] | 32%[12.4 µM] | -3%[21 µM] | -12%[11.5 µM] | ·
COc1cccc(-c2nccc(NC3CCNCC3)n2)c1 | 7% | 1% | 20µM* | -2% | 0%
CCOc1ccc2c(c1)c(=O)c(S(=O)(=O)c1ccc(CC)cc1)cn2Cc1cccc(Cl)c1 | -9% | · | 9% | · | 0%
COCCCNC(=O)c1sc2nc3n(c(=O)c2c1C)CCC3 | -3% | · | 4% | · | 0%
Clc1ccccc1-c1cncnc1NCCN1CCOCC1 | 6% | 17% | · | -4% | -4%
O=C1NN(c2ccc(Cl)cc2)C(=O)/C1=C\c1ccc(-c2cccc(C(=O)O)c2)o1 | -26% | 7.9µM* | · | ? | -27%
COc1ccc(C2=CC3=C(Br)C(=O)C(C)(OC(=O)C4CCCC4)C(=O)C3=CO2)cc1 (configuration not stated) | -4% | -1% | 2% | 3% | -4%
COc1ncc2nc(-c3cccc(C#N)c3)c(=O)n(CCC#N)c2n1 | -2% | 2% | · | -13% | -4%
O=C1C2C3C=CC([C@@H]2C(=O)N1c1nccs1)C31CC1 (some centres not stated) | 1% | 0% | 2% | -5% | -6%
O=C1CSC(c2cccnc2)N1Cc1cccnc1 (configuration not stated) | -1% | 1% | 5% | i | -1%
Cc1ccc(NC2=C([N+](=O)[O-])CS(=O)(=O)C2)cc1 | -1% | -4% | 1% | -5% | -9%[0.501 µM]
COc1ccccc1-c1cc(-c2ccc(O)cc2)nc(N)c1C#N | 32µM* | 27µM* | · | · | -8%
CCCCNc1nc(C)nc2c1nc(-c1ccccc1)n2CCCN1CCCCC1C (configuration not stated) | 0% | -10% | 1% | -3% | ·
O=C1C(=O)c2ncccc2-c2cccnc21 | 16µM* | · | · | · | -7%
